Laboratory results taken from the supplement of paper PMC6555819.

Experiments:
Experiment in all cases: PBM binding z-score (relative to random genomic background probes); higher = stronger binding; sequences stand for … in GC…GCGATTGACAGCGTAGAATGAAGG
[1] = test system: FXR:RXRa (NR concentration 270 nM, RXRa partner concentration 90 nM)
Summary of the method: (§1)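 Ligand-free nuclear receptor dimers were applied to custom Agilent 4×180K protein-binding microarrays whose double-stranded probes carried direct-repeat seeds, single-nucleotide variants, half-site ablations and random human genomic background sequences in 34-nt variable regions. Incubation lasted 1 h. Binding z-scores were computed against the random background probes from regression-normalized fluorescence.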

[2] = test system: LXRa:RXRa (NR concentration 270 nM, RXRa partner concentration 90 nM)
Summary of the method: as §1

[3] = test system: LXRa homodimer (NR concentration 270 nM)
Summary of the method: as §1

[4] = test system: LXRb:RXRa (NR concentration 270 nM, RXRa partner concentration 90 nM)
Summary of the method: as §1

[5] = test system: LXRb homodimer (NR concentration 270 nM)
Summary of the method: as §1

[6] = test system: PPARa:RXRa (NR concentration 270 nM, RXRa partner concentration 90 nM)
Summary of the method: as §1

[7] = test system: PPARg:RXRa (NR concentration 180 nM, RXRa partner concentration 90 nM)
Summary of the method: as §1

[8] = test system: PPARg:RXRa 270nM:90nM, anti-RXR (NR concentration 270 nM, RXRa partner concentration 90 nM)
Summary of the method: as §1

[9] = test system: PPARg:RXRa 30nM:10nM, anti-RXR (NR concentration 30 nM, RXRa partner concentration 10 nM)
Summary of the method: as §1

[10] = test system: PPARg:RXRa 90nM:30nM, anti-RXR (NR concentration 90 nM, RXRa partner concentration 30 nM)
Summary of the method: as §1

| Sequence | PBM binding z-score [1] | PBM binding z-score [2] | PBM binding z-score [3] | PBM binding z-score [4] | PBM binding z-score [5] | PBM binding z-score [6] | PBM binding z-score [7] | PBM binding z-score [8] | PBM binding z-score [9] | PBM binding z-score [10] |
| --- | --- | --- | --- | --- | --- | --- | --- | --- | --- | --- |
| ATCGAAAGGTCGACGAGGTAAGTATACACCGTTT | 4.59 | 3.11 | -0.055 | 2.62 | 0.428 | 4.09 | 2.6 | 3 | 1 | 2.11 |
| TCTAGCAGGCCAGAGGGTCGCTCAAGAGGTACGG | -2.83 | -0.514 | -0.98 | -0.425 | -1.97 | 0.269 | 0.213 | 1.29 | 1.69 | 1.37 |
| CTCGAAAGTTCGGTTGAGGTGAGTATACGGATAA | 0.279 | 0.2 | -0.166 | 0.297 | -0.341 | 0.506 | -0.114 | 0.109 | -0.0109 | 0.125 |
| GCAGACAGGTGAAACGCAGGTAACTCACGGTGGC | -0.0802 | 0.186 | -0.449 | -0.389 | -1.17 | 0.612 | 0.796 | -0.183 | -0.533 | -0.11 |
| CCTACTGGGCCATCAGGTCAATGATATCAACGTT | 1.53 | 0.905 | 0.486 | 1.15 | -0.402 | 2.54 | 2.79 | 3.37 | 0.642 | 2.76 |
| CCTGCTAGGTCGATGGTCAGCTAAAGCAGCTCGC | -0.156 | -0.179 | -0.637 | -0.279 | -0.599 | 0.0378 | 0.232 | 1.43 | -0.649 | 0.713 |
| TCATATAGGTAAACAGGTGAAAGTCCGTAAGTTA | 0.771 | 1.07 | 0.337 | 0.884 | 0.0234 | 2.39 | 2.99 | 3.77 | 4.16 | 3.87 |
| TCTCTGAGGACACGAAGGTCAGAGCTTTCCAGAG | 2.1 | 1.06 | 0.117 | 0.798 | -0.338 | 2 | 0.595 | 2.08 | 2.59 | 2.22 |
| CAGCCTAGGTCAGGGTCAGTATAGGAGGAACGTT | 3.28 | 2.28 | 0.154 | 2.3 | -0.746 | 3.73 | 2.37 | 2.52 | 0.577 | 1.52 |
| CTACCAAGGAGAACAAGGTCGTTGATTACTATTC | 0.511 | 0.515 | 0.637 | 0.992 | 0.011 | 0.978 | 0.183 | -0.0538 | -0.107 | -0.114 |
| GCTTACGGGTCAAAGGTTATAGAATGAATAGAAT | 7.46 | 6.03 | 0.9 | 5.71 | 0.667 | 7 | 11.4 | 9.46 | 10.1 | 10.7 |
| CGTCAAAGTACAAGGTAACGTAACAGAAAGCAGC | 0.052 | -0.143 | -0.279 | 0.0117 | -0.288 | 0.136 | 0.969 | 0.307 | 0.31 | 0.0776 |
| TGAAAGAGGTTAAAGATCAGGGAACGTGGCGTCG | 3.91 | 3.07 | 0.208 | 2.03 | 0.261 | 4.59 | 4.87 | 5.44 | 3.46 | 5.15 |
| TTACCAAGGTGAGCTGCGGTCGTTGATCCAACTC | 0.391 | 0.351 | -0.281 | -0.0836 | -1.32 | 0.597 | -0.444 | -0.0826 | -0.536 | -0.439 |
| ATTACAGGGTCATCGTAGGCCAGAGTACGCACAG | 7.11 | 6.64 | 1.78 | 4.65 | 2.02 | 6.2 | 7.1 | 6.16 | 2.72 | 5.18 |
| GCCAGCAGGCCATTTGGGTCACTCAATGACGGGC | 0.0652 | -0.0507 | -0.664 | -0.289 | -1.29 | 1.02 | 0.451 | 0.16 | -0.483 | -0.357 |
| CAGTCTAGGTCAGGGCCAGTATAGGAGGAACGTT | 1.52 | 1.1 | -0.0547 | 0.856 | -0.215 | 2.68 | 2.64 | 2.85 | 1 | 1.96 |
| GTACCAAGGTGAATAGGTAGTTGATGAGTAGGCG | 0.274 | 0.228 | 0.0287 | 0.0207 | -0.534 | 0.934 | 0.795 | 0.782 | 0.189 | 0.453 |
| ACTAGTTGGTCAGCGGAGGTCACACACAATTCGG | 2.84 | 3.44 | 3.05 | 3.15 | 0.932 | 3.52 | 1.91 | 2.26 | 1.3 | 1.68 |
| ATCTCTAGGTAACCAAGTTCAGTGGATGCCGAAC | 0.155 | 0.544 | 0.622 | 0.38 | 0.373 | 0.94 | 0.437 | 0.741 | 0.192 | 0.555 |
| TTACCAAGGTGAGCTGAGGTCGCTGATCCAACTC | 1.17 | 0.578 | -0.612 | 0.416 | -1.44 | 1.52 | 0.0966 | 1 | -0.104 | 0.763 |
| TTACCAAGGTGAAGGTCATTGATCCCTCTGTAGA | 4.39 | 4.39 | 2.26 | 3.7 | -0.235 | 4.36 | 5.26 | 5.49 | 3.52 | 5.38 |
| ACTAGTTGGTCAGCTGAGGTCACCCACAATTCGG | 3.88 | 3.1 | 2.1 | 3.2 | 0.552 | 3.63 | 1.42 | 2.6 | 0.58 | 2.01 |
| CCTACTGGTCCATCAGGTCATTGATATCAACGTT | 1.32 | 1.8 | 2.15 | 2.01 | 0.36 | 1.88 | 0.421 | 1.34 | 0.261 | 0.824 |
